Experimental data from the supplement of paper PMC8728848.
Many of the other results were omitted from the sample, so the strongest signals are more common in it than they were.

Legend:
Experiment in all cases: glycan array binding signal (z-score within array); higher = stronger binding
Conditions in all cases: glycan notation: IUPAC condensed, linker removed
Fuc(a1-2)Gal(b1-3)GlcNAc = target: Fuc(a1-2)Gal(b1-3)GlcNAc
In short: (§1)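 The binding signal is a Z-score computed within each array and averaged over linkers. Arrays of the same protein sequence at different concentrations or buffers were also averaged together. Data originate from 3228 arrays in the Consortium for Functional Glycomics database, kept only where the protein sequence was available.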

[1] = target: Fuc(a1-2)Gal(b1-3)GlcNAc6S
In short: as §1

[2] = target: Fuc(a1-2)Gal(b1-3)[Fuc(a1-4)]GlcNAc
In short: as §1

[3] = target: Fuc(a1-2)Gal6S(b1-3)GlcNAc
In short: as §1

[4] = target: Fuc(a1-2)Gal6S(b1-3)GlcNAc6S
In short: as §1

[5] = target: Fuc(a1-2)[GalNAc(a1-3)]Gal(b1-3)GlcNAc(b1-3)GalNAc
In short: as §1

[6] = target: Fuc(a1-3)[Gal(b1-4)]GlcNAc6S
In short: as §1

[7] = target: Fuc(a1-3)[Gal3S(b1-4)]Glc
In short: as §1

[8] = target: Fuc(a1-3)[Gal3S(b1-4)]GlcNAc
In short: as §1

Gal(a1-3)Gal = target: Gal(a1-3)Gal
In short: as §1

[9] = target: Gal(a1-3)Gal(b1-3)GlcNAc(b1-2)Man
In short: as §1

Gal(b1-2)Gal = target: Gal(b1-2)Gal
In short: as §1

[10] = target: Gal(b1-3)GlcNAc(a1-3)Gal(b1-4)GlcNAc
In short: as §1

[11] = target: Gal(b1-3)GlcNAc(b1-2)[Gal(b1-3)GlcNAc(b1-6)]Man(a1-6)[Gal(b1-3)GlcNAc(b1-2)Man(a1-3)]Man(b1-4)GlcNAc(b1-4)GlcNAc
In short: as §1

[12] = target: Gal(b1-3)GlcNAc(b1-3)Gal(b1-4)Glc
In short: as §1

[13] = target: Gal(b1-3)GlcNAc(b1-3)Gal(b1-4)GlcNAc(b1-2)[Gal(b1-3)GlcNAc(b1-3)Gal(b1-4)GlcNAc(b1-6)]Man(a1-6)[Gal(b1-3)GlcNAc(b1-3)Gal(b1-4)GlcNAc(b1-2)Man(a1-3)]Man(b1-4)GlcNAc(b1-4)[Fuc(a1-6)]GlcNAc
In short: as §1

[14] = target: Gal(b1-4)GlcNAc(b1-2)Man(a1-3)[Gal(b1-4)GlcNAc(b1-2)Man(a1-6)][GlcNAc(b1-4)]Man(b1-4)GlcNAc(b1-4)[Fuc(a1-6)]GlcNAc
In short: as §1

[15] = target: Gal(b1-4)GlcNAc(b1-3)Gal(b1-4)GlcNAc(b1-3)Gal(b1-4)GlcNAc
In short: as §1

[16] = target: Gal(b1-4)GlcNAc(b1-3)Gal(b1-4)GlcNAc(b1-3)Gal(b1-4)GlcNAc(b1-3)Gal(b1-4)GlcNAc(b1-3)Gal(b1-4)GlcNAc(b1-2)Man(a1-3)[Gal(b1-4)GlcNAc(b1-3)Gal(b1-4)GlcNAc(b1-3)Gal(b1-4)GlcNAc(b1-3)Gal(b1-4)GlcNAc(b1-3)Gal(b1-4)GlcNAc(b1-2)Man(a1-6)]Man(b1-4)GlcNAc(b1-4)GlcNAc
In short: as §1

[17] = target: Gal(b1-4)GlcNAc(b1-6)Gal(b1-4)GlcNAc
In short: as §1

Gal6S(b1-3)GlcNAc = target: Gal6S(b1-3)GlcNAc
In short: as §1

GalNAc(b1-4)GlcNAc = target: GalNAc(b1-4)GlcNAc
In short: as §1

[18] = target: GalNAc(b1-4)GlcNAc(b1-2)Man
In short: as §1

[19] = target: GalNAc(b1-4)GlcNAc(b1-3)GalNAc(b1-4)GlcNAc
In short: as §1

GalNAc4S6S(b1-4)GlcNAc = target: GalNAc4S6S(b1-4)GlcNAc
In short: as §1

[20] = target: Glc(a1-4)Glc(a1-4)Glc(a1-4)Glc
In short: as §1

[21] = target: Glc(a1-6)Glc(a1-6)Glc(a1-6)Glc
In short: as §1

Glc(b1-6)Glc = target: Glc(b1-6)Glc
In short: as §1

[22] = target: GlcNAc(a1-4)Gal(b1-4)GalNAc
In short: as §1

[23] = target: GlcNAc(a1-4)Gal(b1-4)GlcNAc
In short: as §1

B1: Pa IMPa (Pseudomonas aeruginosa), Q9I5W4 (protein)
chain: MSLSTTAFPSLQGENMSRSPIPRHRALLAGFCLAGALSAQAATQEEILDAALVSGDSSQLTDSHLVALRLQQQVERIRQTRTQLLDGLYQNLSQAYDPGAASMWVLPANPDNTLPFLIGDKGRVLASLSLEAGGRGLAYGTNVLTQLSGTNAAHAPLLKRAVQWLVNGDPGAATAKDFKVSVVGVDKTAALNGLKSAGLQPADAACNALTDASCASTSKLLVLGNGASAASLSATVRARLQAGLPILFVHTNGWNQSSTGQQILAGLGLQEGPYGGNYWDKDRVPSSRTRTRSVELGGAYGQDPALVQQIVDGSWRTDYDWSKCTSYVGRTTCDDVPGLSDFSKRVDVLKGALDAYNQKAQNLFALPGTTSLRLWLLWADAVRQNIRYPMDKAADTARFQETFVADAIVGYVREAGAAQKELGSYAGQRQQSMPVSGSEETLTLTLPSAQGFTAIGRMAAPGKRLSIRIEDAGQASLAVGLNTQRIGSTRLWNTRQYDRPRFLKSPDIKLQANQSVALVSPYGGLLQLVYSGATPGQTVTVKVTGAASQPFLDIQPGEDSSQAIADFIQALDADKADWLEIRSGSVEVHAKVEKVRGSIDKDYGGDVQRFIRELNEVFIDDAYTLAGFAIPNQAKTPAIQQECAARGWDCDSETLHKLPGTQHINVDQYAQCGGGCSGNPYDQTWGLNPRGWGESHELGHNLQVNRLKVYGGRSGEISNQIFPLHKDWRVLREFGQNLDDTRVNYRNAYNLIVAGRAEADPLAGVYKRLWEDPGTYALNGERMAFYTQWVHYWADLKNDPLQGWDIWTLLYLHQRQVDKSDWDANKAALGYGTYAQRPGNSGDASSTDGNDNLLLGLSWLTQRDQRPTFALWGIRTSAAAQAQVAAYGFAEQPAFFYANNRTNEYSTVKLLDMSQGSPAWPFP
- glycan array binding signal (z-score) (Fuc(a1-2)Gal(b1-3)GlcNAc): -0.318
- glycan array binding signal (z-score) [1]: -0.327
- glycan array binding signal (z-score) [2]: -0.558
- glycan array binding signal (z-score) [3]: 0.048
- glycan array binding signal (z-score) [4]: 2.91
- glycan array binding signal (z-score) [5]: -0.411
- glycan array binding signal (z-score) [6]: -0.132
- glycan array binding signal (z-score) [7]: -0.077
- glycan array binding signal (z-score) [8]: -0.278
- glycan array binding signal (z-score) (Gal(a1-3)Gal): 0.105
- glycan array binding signal (z-score) [9]: -0.472
- glycan array binding signal (z-score) (Gal(b1-2)Gal): 0.524
- glycan array binding signal (z-score) [10]: 1.27
- glycan array binding signal (z-score) [11]: -0.438
- glycan array binding signal (z-score) [12]: 0.215
- glycan array binding signal (z-score) [13]: 0.004
- glycan array binding signal (z-score) [14]: -0.448
- glycan array binding signal (z-score) [15]: -0.198
- glycan array binding signal (z-score) [16]: 10.7
- glycan array binding signal (z-score) [17]: -0.112
- glycan array binding signal (z-score) (Gal6S(b1-3)GlcNAc): 1.34
- glycan array binding signal (z-score) (GalNAc(b1-4)GlcNAc): -0.367
- glycan array binding signal (z-score) [18]: 0.357
- glycan array binding signal (z-score) [19]: -0.197
- glycan array binding signal (z-score) (GalNAc4S6S(b1-4)GlcNAc): 1.48
- glycan array binding signal (z-score) [20]: 0.634
- glycan array binding signal (z-score) [21]: 0.853
- glycan array binding signal (z-score) (Glc(b1-6)Glc): -0.442
- glycan array binding signal (z-score) [22]: 0.088
- glycan array binding signal (z-score) [23]: 3.49
